Assay results reported in PubChem BioAssay AID720579 (National Center for Advancing Translational Sciences (NCATS), 2013).
Hit rate of the full screen: of about 310,000 compounds, about 1,900 (0.61%) were called active. Entries that show only a call come without a potency. Roughly 8% stayed inconclusive and do not appear here. Calls follow the shape of the full dose curve; tested in A549 cells. Only a selection was taken, and actives are over-represented in it overall.

assay: qHTS for Stage-Specific Inhibitors of Vaccinia Orthopoxvirus: mCherry Reporter Primary qHTS; conditions: Vaccinia virus mCherry reporter infection, fluorescence; series mostly up to 36.5 µM; also: nearly all actives have a fitted effect of over 35% in size
Potency is read from the fitted curve at half-maximal effect.

Row | SMILES | Potency | activity change, negative = inhibition
1 | CCN(C(=O)Nc1cccc2ccccc12)c1ccccc1 | inactive | –
2 | COc1cc(OC)c(OC)cc1/C=C1\C=Cc2ccccc21 | inactive | –
3 | C=CCC[C@H](Cc1ccc(F)cc1)C(=O)OC[C@@H](Cc1c[nH]c2ccccc12)NC(=O)[C@H](CC=C)CC(=O)N[C@H](CO)Cc1ccccc1 | inactive | –
4 | C=CC[C@@H](Cc1ccc(F)cc1)C(=O)OC[C@H]1CCCN1C(=O)[C@H](CC=C)CC(=O)N(CCO)Cc1ccccc1 | inactive | –
5 | COC(=O)c1cc(-c2cccs2)nc2ccccc12 | inactive | –
6 | CCCNC(=O)C1(C)CCCN(C(=O)c2oc3ccccc3c2C)C1 (stereo not drawn) | inactive | –
7 | COc1ccc(C(C(=O)Nc2c(C)cccc2C)N2CCN(c3ccc(C)cc3)CC2)cc1 (stereo not drawn) | inactive | –
8 | Cc1ccccc1-n1c(SCC(=O)NCc2cccs2)nnc1-c1ccncc1 | inactive | –
9 | CCOC1=C2[C@@H](CN(S(=O)(=O)c3ccc(C)cc3)[C@H]2c2ccccc2F)[C@H]2C(=O)N(Cc3ccccc3)C(=O)[C@H]2C1 | inactive | –
10 | CCC(C)N1C(=O)S/C(=C/c2ccc(Sc3nc4ccccc4[nH]3)o2)C1=O (stereo not drawn) | 12.6 µM (active) | –
11 | CC(C)n1ncc2c(C(=O)N3CCN(Cc4cccs4)CC3)cc(C3CC3)nc21 | inactive | –
12 | CSc1nc(Nc2ccc(F)cc2)cc(-c2ccccc2)n1 | inactive | –
13 | Cc1cccc(-n2c(C)cc(/C=N/NC(N)=S)c2C)c1 | inactive | –
14 | CCN(CC)C(=O)C(C)N1c2cccc3cccc(c23)S1(=O)=O (stereo not drawn) | inactive | –
15 | O=C(Nc1cccc(NC(=O)c2ccc(Br)cc2)c1)c1ccccc1 | inactive | –
16 | COc1cccc(-c2cnc3c(NC(C)=O)cc(-c4cccc(NC(C)=O)c4)cn23)c1 | inactive | –
17 | Brc1cccc[n+]1Cc1cccc(C[n+]2ccccc2Br)c1 | inactive | –
18 | CN1CC[C@H](c2c(O)cc(O)c3c(=O)cc(-c4ccccc4Cl)oc23)[C@H](O)C1 | 0.316 µM (active) | –
19 | COc1ccc(NC(=O)c2sc(=O)n(Cc3ccc(S(=O)(=O)N(C)C)cc3)c2C)cc1 | inactive | –
20 | CCCCSc1nc2ccccc2[nH]1 | inactive | –
21 | Cc1cccc(NC(=O)COC(=O)c2ccccc2OCc2cccc(Br)c2)c1 | inactive | –

Row | SMILES | Potency | activity change, negative = inhibition
22 | Cc1cc(C)c2c(=O)n3c(nc2c1)C(CC(C)C)NC(=O)c1cc2ccccc2cc1-3 (stereo not drawn) | 10 µM (active) | –
23 | CCOC(=O)N1CCN(C(=O)C[C@@H]2C[C@@]3(C(=O)OC)CC(C)(C)CC=C3N(Cc3ccco3)C2=O)CC1 | inactive | –
24 | Oc1ccc(/C=N/Nc2ccc(C(F)(F)F)cn2)cc1O | 10 µM (active) | –
25 | Cc1ccc(SCc2c(C(=O)N/N=C/c3cccnc3)nnn2-c2nonc2N)cc1 | – | -10.8% [at 7.34 µM] (inactive)
26 | O=C(N/N=C/c1ccc2c(c1)OCO2)c1ccc(Cn2cc([N+](=O)[O-])cn2)o1 | inactive | –
27 | Cc1ccccc1-c1nc(NC(C)C)nc2cc(-c3ccccc3)sc12 | inactive | –
28 | CCC1NC(=O)c2cccnc2-n2c1nc1ccc(C)cc1c2=O (stereo not drawn) | inactive | –
29 | CCCCCCCCN1C(=O)[C@H](CC(=O)NCc2cccc3ccccc23)C[C@@]2(C(=O)OC)CCCCC=C12 | inactive | –
30 | O=C(OCc1ccccc1)N1CCC2CC1c1cc(N3CCN(S(=O)(=O)c4cc(Cl)cc(Cl)c4)CC3)ccc12 (stereo not drawn) | inactive | –
31 | COCC1CCCCN1C(=O)c1cc(COc2ccc(C)c(C)c2)on1 (stereo not drawn) | inactive | –
32 | CN(C)S(=O)(=O)c1cccc(NC(=O)COC(=O)/C=C/c2cccs2)c1 | inactive | –
33 | CN(C)S(=O)(=O)c1cccc(NC(=O)COC(=O)c2cc(=O)[nH]c(=O)[nH]2)c1 | inactive | –
34 | CC(C)OC(=O)c1ccc(NCc2cc(O)ccc2O)cc1Cl | 4.47 µM (active) | –
35 | Fc1ccc(-c2nnc(CSc3nnc(-c4ccc5c(c4)OCO5)o3)o2)cc1 | 28.2 µM (active) | –
36 | O=C(C1CC(=O)N(C2CCCC2)C1)N1CCN(c2cccc(C(F)(F)F)c2)CC1 (stereo not drawn) | 10 µM (active) | –
37 | CC1Cc2ccccc2N1S(=O)(=O)c1c(N)n(C)c(=O)n(C)c1=O (stereo not drawn) | inactive | –
38 | NC(=S)NN=Cc1ccc(OC(=O)COc2cc(Cl)c(Cl)cc2Cl)cn1 | 11.2 µM (active) | –
39 | COc1cc2nc(N3CCCN(C)CC3)nc(NC(C)C)c2cc1OC | inactive | –
40 | S=C(c1ccccc1)N1CCCC1 | inactive | –
41 | CC1(Oc2cccc(F)c2)CCN(Cc2ccccc2OC(F)F)C1 (stereo not drawn) | inactive | –
42 | CC(C)c1cccc(-c2csc(C(O)c3ccccc3)n2)c1 (stereo not drawn) | inactive | –

Row | SMILES | Potency | activity change, negative = inhibition
43 | O=C(CCCN1C(=O)C(c2ccccc2)Oc2cccnc21)Nc1ccccc1Br (stereo not drawn) | inactive | –
44 | NC(=S)N/N=C/c1coc2cc(Cl)ccc2c1=O | inactive | –
45 | Cc1nn(-c2ccccc2)c(C)c1NC(=O)COc1ccc(Cl)cc1Cl | inactive | –
46 | CC1(C(=O)Nc2cccc(Oc3ccccc3)c2)CCN1Cc1ccccc1Cl (stereo not drawn) | inactive | –
47 | CCCC[C@@H]1CN=C(N)N1CCc1cccc(F)c1 | inactive | –
48 | COc1cccc(-c2cc3nc(NCc4ccccc4OC)n(C)c(=O)c3s2)c1 | inactive | –
49 | CN(Cc1cccc2ncccc12)C(=O)c1cnn(-c2nccc(-c3ccccc3F)n2)c1C1CC1 | 5.62 µM (active) | –
50 | CC1(C)OC(=O)C2=C(C[C@@H](C3CCCCC3)O[C@@H]2c2ccc(Cl)cc2)O1 | inactive | –
51 | COc1cccc(/C(C)=N/Nc2ncc(Cl)cc2Cl)c1 | inactive | –
52 | CCCCCCOc1ccc(OC(=O)c2cccnc2)cc1 | 10 µM (active) | –
53 | C=C1C([C@@]2(C)C(OC(C)=O)CC(=O)O[C@@](C)(COC(C)=O)C2CC(=O)OC)C(OC=O)C(OC(=O)C(O)C(C)CC)[C@]2(C)C(c3ccoc3)CC(=O)C12O (stereo partly drawn) | 2 µM (active) | –
54 | CC(NC(=O)c1ccccc1)C(=O)Nc1ccccc1 (stereo not drawn) | inactive | –
55 | COCc1cccc(-c2csc(C(O)c3ccc(F)cc3)n2)c1 (stereo not drawn) | inactive | –
56 | COC(=O)c1ccc(NC(=O)CSc2nnc(CNc3ccc(OC)cc3)n2C)cc1 | – | -12.7% [at 1.46 µM] (inactive)
57 | CCCn1c(=N)n(CC(=O)c2ccc(Cl)c(Cl)c2)c2ccccc21 | inactive | –
58 | COc1c(Cl)cc(Cl)cc1C(=O)Nc1cccc2cccnc12 | inactive | –
59 | C(=Nc1ccc(/C=C/c2ccnc3ccccc23)cc1)Nc1ccc(/C=C/c2ccnc3ccccc23)cc1 | inactive | –
60 | COc1cccc(C(O)c2nc(-c3ccc(C)c(C)c3)cs2)c1 (stereo not drawn) | inactive | –
61 | CC(=O)Nc1ccc(C=CC(=O)c2ccc([N+](=O)[O-])cc2)cc1 | inactive | –
62 | CCc1oc(-c2ccc(OC)cc2)c(C(=O)OCCCCCO)c1C(C)OCCO (stereo not drawn) | inactive | –
63 | CCCCN(C=O)c1c(CC)nc2c(OCCC3CCCCC3)cccn12 | inactive | –

Row | SMILES | Potency | activity change, negative = inhibition
64 | CCc1cc2c(N3CCN(c4nnc(CC)s4)CC3)ncnc2s1 | 12.6 µM (active) | –
65 | CN(C)CCNC(=O)c1ccc(Cl)c2cc3ccccc3nc12 | 1.78 µM (active) | –
66 | CSc1nc(-c2ccccc2)nc(C(Cl)Cl)n1 | 12.6 µM (active) | –
67 | OC(c1ccccc1)c1nc(-c2cnc3ccccc3c2)cs1 (stereo not drawn) | inactive | –
68 | COc1ccccc1Oc1nc(-c2cccnc2)nc2ccccc12 | inactive | –
69 | COc1ccc(NC(=O)c2nc(-n3nc(C)cc3C)ccc2Cl)cc1Cl | inactive | –
70 | CCOc1cc(/C=C2\SC(N3CCCC(C)C3)=NC2=O)ccc1O (stereo not drawn) | 11.2 µM (active) | –
71 | CCCCOc1ccc(C(=O)NO)cc1 | inactive | –
72 | COc1ccc2[nH]c3c(c2c1)CCN[C@H]3C | inactive | –
73 | COC(=O)[C@]12CCCCC=C1N(Cc1ccc(Cl)cc1Cl)C(=O)[C@H](CC(=O)NCc1cccc3ccccc13)C2 | inactive | –
74 | CCOCCC(=O)Nc1ccc2c(c1)c(=O)n(C)n2-c1ccc2ccccc2c1 | inactive | –
75 | CC(OC(=O)c1ccc(Cl)cc1O)C(=O)NCCC1=CCCCC1 (stereo not drawn) | inactive | –
76 | C/C(=N\NC(=O)Cc1ccc(Br)cc1)c1cccnc1 | inactive | –
77 | C=CC[C@@H](CC(=O)N[C@@H](CO)Cc1ccccc1)C(=O)N[C@H](COC(=O)[C@H](CC=C)CC(=O)OC(C)(C)C)Cc1ccccc1 | inactive | –
78 | O=C(CCN1C(=O)/C(=C/c2cccs2)SC1=S)NNC(=O)c1cccc(O)c1 | inactive | –
79 | O=[N+]([O-])c1ccc(F)cc1Oc1nc(-c2cccnc2)nc2ccccc12 | 3.55 µM (active) | –
80 | CC(C)(C)CC(C)(C)NCC(O)COCCOc1ccc(Br)cc1 (stereo not drawn) | 12.6 µM (active) | –
81 | CCOC(=O)[C@]12CCCC=C1N(CCC1=CCCCC1)C(=O)[C@H](CC(=O)N1CCN(C(=O)c3ccco3)CC1)C2 | inactive | –
82 | COc1ccc(Cn2c(=O)[nH]c3cc(C(=O)N4CCN(C(=O)c5ccco5)CC4)ccc3c2=O)cc1 | inactive | –
83 | CCCCC[C@@H]1C=C(C(=O)OCC)[C@H](c2ccccc2)N1S(=O)(=O)c1ccc(C)cc1 | inactive | –
